PubChem BioAssay (NCATS)
Results filed as inconclusive are left out. Activity calls are given as the source filed them. Unless noted, calls come from the whole dose curve; as a rule, active = well fitted curve in the direction sought with a large enough effect; inconclusive = small, poorly fitted or top-dose-only effect, or another doubt; inactive = no such curve, though single readings can be large; an effect the other way counts as inactive or inconclusive.

Legend:
[1] = molecular target: Lysosomal acid glucosylceramidase (Homo sapiens) (UniProt P04062); test: Glucocerebrosidase-p2 (AID 348; in the data active = potency below about 10 µM; note: potency is the fitted concentration of half-maximal effect); conditions: purified GBA, blue fluorogenic substrate, 40 min
Summary of the method: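 Compounds titrated from 0.6 nM upwards against 0.2 nM enzyme in pH 5.9 citric acid/KH2PO4, taurocholate, tween-20; blue fluorogenic substrate 80 uM, 40 min room temperature, stopped and read Ex 365/Em 440 for AC50.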

[2] = AP1 Signaling Pathway (AID 357; active = well fitted curve in either direction with a large enough effect, not every such curve was filed as active;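 note: ME-180 reporter cells stimulated with EGF at its EC50 level; % is set by controls: 0 for no effect and ±100 for the full control effect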); conditions: ME-180 AP-1-bla reporter, EGF-induced, beta-lactamase ratio, 5 h; at 7.69 µM (top of the series) unless noted
Summary of the method: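 Cells are seeded overnight, exposed to compound titrations and an EC50 level of EGF for 5 hours at 37 °C, then loaded with CCF4 dye for 2.5 hours. Beta-lactamase activity under the AP-1 element is read as a blue/green ratio.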

[3] = molecular target: Cytochrome P450 1A2 (Homo sapiens) (UniProt P05177); test: p450-cyp1a2 (AID 410; calls by dose curve; note: potency is the fitted concentration of half-maximal effect;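 for activity change, negative = inhibition: -100% = full effect of reference inhibitor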); conditions: recombinant CYP1A2, luciferin-ME demethylation, luminescence; series mostly up to 57 µM
Summary of the method: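 20nM CYP1A2 with 100uM Luciferin-ME (at Km) in 100mM KPO4; compound preincubated 10 min, NADPH regeneration added, 60 min at room temperature. Luciferin quantified by luminescence after detection reagent; normalized to 57 uM furafylline.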

[4] = NFAT Signaling Pathway (AID 444; active = well fitted curve in either direction with a large enough effect, not every such curve was filed as active;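 note: carbachol stimulus at about its EC50 of 1 µM final; % is set by controls: 0 for no effect and ±100 for the full control effect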); conditions: Jurkat NFAT-bla M1, carbachol, beta-lactamase ratio, 5 h; at 7.69 µM (top of the series) unless noted
Summary of the method: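 Jurkat cells with NFAT-driven β-lactamase reporter and co-expressed M1 receptor, stimulated with carbachol (final 1 uM, ~EC50), compound titration, 5 h at 37 °C. CCF4 loaded 1 h at RT; 460/530 nm ratio gave %activity and AC50.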

[5] = Stat Signaling Pathway (AID 446; active = well fitted curve in either direction with a large enough effect, not every such curve was filed as active;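 note: ME-180 cervical cancer cells given 40 pM IL-6 alongside compound; SIE-controlled beta-lactamase reporter measured as 460/530 nm FRET emission ratio; % is set by controls: 0 for no effect and ±100 for the full control effect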); conditions: ME-180 SIE beta-lactamase reporter, IL-6 stimulated, 5 h; at 7.69 µM (top of the series) unless noted
Summary of the method: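 ME-180 SIE-bla cells; overnight plating; cpd + IL-6 40 pM, 5 h, 37 C; LiveBLAzer 2.5 h RT; 460/530 nm emission ratio. Normalized to 300 pM IL-6 and 125 nM JAK inhibitor controls.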

[6] = molecular target: Glucocorticoid receptor (Homo sapiens) (UniProt P04150); test: GR-GFP Redistribution (AID 450;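 active = compounds whose dose series gives a full or clear partial fitted curve of increased nuclear translocation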; note: potency is the fitted concentration of half-maximal effect); conditions: U2OS GR-GFP nuclear translocation, laser cytometry, 2 h
[7] = molecular target: Glucocorticoid receptor (Homo sapiens) (UniProt P04150); test: GR-EFC Redistribution (AID 451; calls by dose curve; note: potency is the fitted concentration of half-maximal effect); conditions: CHO-K1 GR-EFC translocation, beta-gal luminescence, 2 h
Summary of the method: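 CHO-K1 cells expressing nuclear EA and GR-ED fragments of b-gal; compounds titrated up to 46 uM final, 2 h at 37 C. GR nuclear translocation read as complemented b-gal luminescence after 1 h RT detection.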

[8] = molecular target: Mitogen-activated protein kinase 10 (Mus musculus) (UniProt Q61831); test: JNK3 AlphaScreen Assay (AID 530; active = well fitted curve in either direction with a large enough effect, not every such curve was filed as active;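 note: kinase came from lysate of stimulated human HepG2 cells; signal reports phosphorylation of biotinylated GST-cJun 1-79 at Ser73 with 10 µM ATP; % is set by controls: 0 for no effect and ±100 for the full control effect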); conditions: JNK3 lysate, c-Jun phosphorylation; series mostly up to 57.1 µM
Summary of the method: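 Pre-activated (IL-1β/TNFα) JNK3 in HepG2 lysates phosphorylates biotin-GST-cJun(1-79), 10 uM ATP; anti-phospho-cJun(Ser73) AlphaScreen read at room temperature, pH 7.6 Tris buffer. Compounds pre-incubated 15 min as titrations.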

[9] = molecular target: 3',5'-cyclic-AMP phosphodiesterase 4B (Homo sapiens) (UniProt Q07343); test: qHTS Assay for Inhibitors of PDE-IV (AID 607; active = well fitted activation curve with a large enough effect in the main read-out, with a control signal flat, not every such curve was filed as active; note: % of control where 0% means no effect); conditions: HEK293 ACTOne CNG channel cells, membrane potential fluorescence; series mostly up to 22.9 µM
Summary of the method: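 ACTOne HEK293 cells carry a modified cAMP-gated CNG channel and express endogenous PDE4; plated 1000 cells/well, compounds up to 22.9 uM final. Membrane-potential dye fluorescence (ex 535/em 590) was read; parental cells received 10 uM forskolin + 100 uM RO 20-1724.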

[10] = qHTS Assay for Lipid Storage Modulators (AID 1519; calls by dose curve); conditions: Drosophila S3 cells, BODIPY lipid droplet/cell ratio, laser cytometry, cells loaded with oleic acid; for activity change, negative = inhibition: at 57.5 µM (top of the series)
Summary of the method: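 Cells seeded at 5,000 per well were treated with compounds over a concentration series and loaded with oleic acid (400 uM, as added). Lipid droplet fluorescence (488 nm excitation, 500-530 nm channel) was read by laser-scanning cytometry and normalized to 20 uM Triacsin C.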

[11] = molecular target: Dual specificity protein kinase CLK4 (Homo sapiens) (UniProt Q9HAZ1); test: qHTS Assay for Inhibitors of CDC-like Kinase 4 (Kinase-Glo Assay) (AID 1770); conditions: recombinant Clk4, Kinase-Glo ATP depletion luminescence; series mostly up to 66.7 µM; note: % is set by controls: 0 for no effect and ±100 for the full control effect; nearly all actives have a fitted effect of over 65% in size
Summary of the method: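 Recombinant human Clk4 (25 nM) phosphorylated RS repeat peptide (100 uM) with 1 uM ATP in Tris pH 7.5/MgCl2/EGTA/DTT/Triton buffer for 4.5 h at room temperature. Residual ATP was quantified by Kinase-Glo luciferase luminescence.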

[12] = molecular target: Dual specificity protein kinase CLK4 (Homo sapiens) (UniProt Q9HAZ1); test: qHTS Assay for Inhibitors of CDC-like Kinase 4 (ADP-Glo Assay) (AID 1771); conditions: recombinant CLK4, ADP-Glo luminescence; series mostly up to 80 µM; note: % is set by controls: 0 for no effect and ±100 for the full control effect; nearly all actives have a fitted effect of over 70% in size
Summary of the method: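 25 nM Clk4 with 100 uM RS repeat peptide and 1 uM ATP (final) in buffer with 2 mM MgCl2, 0.5 mM EGTA, 2.5 mM DTT, 0.01% Triton X-100; 1 h at room temperature; ADP-Glo luminescence for ADP formed.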

[13] = molecular target: Dual specificity protein kinase CLK4 (Homo sapiens) (UniProt Q9HAZ1); test: qHTS Assay for Inhibitors of CDC-like Kinase 4 (ADP-FP Assay) (AID 1795); conditions: Transcreener ADP fluorescence polarization; series mostly up to 50 µM; note: % is set by controls: 0 for no effect and ±100 for the full control effect; nearly all actives have a fitted effect of over 60% in size
Summary of the method: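 Recombinant human Clk4 (6.25 nM) phosphorylated RS repeat peptide (100 uM) with 1 uM ATP in Tris pH 7.5/MgCl2/EGTA/DTT/Triton buffer for one hour. ADP was quantified by Transcreener competitive fluorescence polarization against an ADP calibration curve.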

[14] = molecular target: Ubiquitin carboxyl-terminal hydrolase 1 (Homo sapiens) (UniProt O94782); test: Inhibitors of USP1/UAF1: Pilot qHTS (AID 504865); conditions: purified USP1/UAF1, Ub-rhodamine cleavage fluorescence; series mostly up to 54.9 µM;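 note: rhodamine fluorescence freed from ubiquitin-rhodamine substrate followed over time; top concentration of the series differs between compounds; % is set by controls: 0 for no effect and ±100 for the full control effect; nearly all actives have a fitted effect of over 35% in size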
Summary of the method: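 USP1/UAF1 complex (1nM) preincubated with compound 15 min at room temperature, then Ub-Rho substrate (150nM final) added. Fluorescence read kinetically at 480/540 nm, 6 reads every 60 seconds. Buffer: 50mM HEPES pH 7.8, 0.5mM EDTA, 0.1 mg/ml BSA, 1mM TCEP, 0.01% Tween-20.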

[15] = Primary qHTS for small molecule stabilizers of the endoplasmic reticulum resident proteome: Secreted ER Calcium Modulated Protein (SERCaMP) assay (AID 1508630); conditions: SH-SY5Y GLuc-SERCaMP (Gaussia luciferase released on ER calcium loss) secretion, thapsigargin, luminescence; series mostly up to 38.4 µM; note: % is set by controls: 0 for no effect and ±100 for the full control effect
Summary of the method: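 GLuc-SERCaMP-expressing SH-SY5Y cells, pretreated 16 h with compound, are challenged with thapsigargin to empty ER calcium stores; after 4 h, coelenterazine is added directly to the medium and luminescence is imaged.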

[16] = molecular target: Rap guanine nucleotide exchange factor 3 (Homo sapiens) (UniProt O95398); test: Confirmatory qHTS for agonist of cAMP-regulated guanine nucleotide exchange factor 3 (EPAC1) (AID 1645881); conditions: EPAC1 Rap1B BODIPY-GDP exchange fluorescence, 100% = cAMP control response; series mostly up to 154 µM;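 note: EPAC1 catalysed release of BODIPY-GDP from Rap1B seen as fluorescence loss; nearly all actives have a fitted effect of over 75% in size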
[17] = molecular target: Cytochrome P450 3A4 (Homo sapiens) (UniProt P08684); test: qHTS Assay for Inhibitors and Substrates of Cytochrome P450 3A4 (AID 884); conditions: recombinant CYP3A4, Luciferin-PPXE luminescence; series mostly up to 57.1 µM; note: % is set by controls: 0 for no effect and ±100 for the full control effect; nearly all actives have a fitted effect of over 50% in size
Summary of the method: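 20 nM human CYP3A4 with 25 uM Luciferin-PPXE (at KM) in 200 mM KPO4, preincubated 10 min with compound; NADPH regeneration started a 60 min RT reaction. Luciferin detected by luminescence, normalized to 57 uM ketoconazole as full inhibition.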

[18] = measured here: cell count channel max response
[19] = measured here: lipid channel max response

Sequence of Cytochrome P450 1A2 (Homo sapiens) (P05177 whole entry, looked up): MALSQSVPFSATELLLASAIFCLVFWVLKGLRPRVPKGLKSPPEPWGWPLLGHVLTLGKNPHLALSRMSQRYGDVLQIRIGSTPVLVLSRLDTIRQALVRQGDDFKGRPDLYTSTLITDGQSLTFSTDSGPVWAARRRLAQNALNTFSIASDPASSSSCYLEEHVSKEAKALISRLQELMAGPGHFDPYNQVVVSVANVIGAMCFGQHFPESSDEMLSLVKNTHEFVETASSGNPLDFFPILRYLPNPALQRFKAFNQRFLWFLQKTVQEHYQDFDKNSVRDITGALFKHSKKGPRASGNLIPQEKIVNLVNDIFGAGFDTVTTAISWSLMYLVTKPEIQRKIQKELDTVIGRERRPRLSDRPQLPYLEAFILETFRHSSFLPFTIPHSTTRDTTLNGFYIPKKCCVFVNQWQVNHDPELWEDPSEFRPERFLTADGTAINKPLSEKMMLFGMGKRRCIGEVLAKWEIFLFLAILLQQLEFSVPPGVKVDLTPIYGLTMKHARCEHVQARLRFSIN
Sequence of 3',5'-cyclic-AMP phosphodiesterase 4B (Homo sapiens) (Q07343 whole entry, looked up): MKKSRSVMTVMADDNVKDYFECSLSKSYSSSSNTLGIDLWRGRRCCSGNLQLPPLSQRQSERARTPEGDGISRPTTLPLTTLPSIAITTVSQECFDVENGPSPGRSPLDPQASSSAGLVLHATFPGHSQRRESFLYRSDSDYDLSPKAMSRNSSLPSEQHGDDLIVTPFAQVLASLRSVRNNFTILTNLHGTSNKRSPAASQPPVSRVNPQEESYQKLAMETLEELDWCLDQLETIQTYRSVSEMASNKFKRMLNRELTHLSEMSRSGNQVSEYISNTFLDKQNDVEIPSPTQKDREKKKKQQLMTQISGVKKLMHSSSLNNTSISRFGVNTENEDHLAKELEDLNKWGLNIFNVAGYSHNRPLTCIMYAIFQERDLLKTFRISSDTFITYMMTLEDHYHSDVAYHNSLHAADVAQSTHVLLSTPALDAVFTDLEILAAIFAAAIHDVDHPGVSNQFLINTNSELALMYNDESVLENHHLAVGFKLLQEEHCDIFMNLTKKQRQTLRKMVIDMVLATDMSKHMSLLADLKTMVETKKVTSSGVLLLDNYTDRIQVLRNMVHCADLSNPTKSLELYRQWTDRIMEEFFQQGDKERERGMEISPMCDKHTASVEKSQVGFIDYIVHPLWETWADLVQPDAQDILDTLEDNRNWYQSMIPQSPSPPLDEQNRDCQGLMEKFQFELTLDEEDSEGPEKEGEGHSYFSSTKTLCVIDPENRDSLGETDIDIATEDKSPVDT
Sequence of Glucocorticoid receptor (Homo sapiens) (P04150 whole entry, looked up, the tested form may be a part): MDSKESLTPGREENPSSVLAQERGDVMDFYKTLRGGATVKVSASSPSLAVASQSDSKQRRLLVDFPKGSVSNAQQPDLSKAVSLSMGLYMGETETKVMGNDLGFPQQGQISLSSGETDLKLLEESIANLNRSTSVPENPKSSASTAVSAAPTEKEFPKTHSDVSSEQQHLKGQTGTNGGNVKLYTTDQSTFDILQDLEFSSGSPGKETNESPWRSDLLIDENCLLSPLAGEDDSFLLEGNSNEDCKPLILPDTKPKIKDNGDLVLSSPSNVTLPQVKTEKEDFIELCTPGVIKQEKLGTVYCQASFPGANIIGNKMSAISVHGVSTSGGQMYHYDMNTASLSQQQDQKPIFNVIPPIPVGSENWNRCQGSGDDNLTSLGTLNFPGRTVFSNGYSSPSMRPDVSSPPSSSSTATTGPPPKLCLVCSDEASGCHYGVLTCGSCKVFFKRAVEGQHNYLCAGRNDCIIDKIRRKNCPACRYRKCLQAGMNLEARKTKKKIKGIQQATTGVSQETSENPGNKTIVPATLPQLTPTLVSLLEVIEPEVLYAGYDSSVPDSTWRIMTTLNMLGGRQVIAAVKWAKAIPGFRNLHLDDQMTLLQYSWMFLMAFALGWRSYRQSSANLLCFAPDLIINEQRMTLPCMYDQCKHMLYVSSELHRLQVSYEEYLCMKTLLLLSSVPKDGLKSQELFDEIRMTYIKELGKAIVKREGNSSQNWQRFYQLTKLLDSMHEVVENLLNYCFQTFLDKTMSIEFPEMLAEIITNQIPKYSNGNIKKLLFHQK
Sequence of Lysosomal acid glucosylceramidase (Homo sapiens) (P04062 whole entry, looked up): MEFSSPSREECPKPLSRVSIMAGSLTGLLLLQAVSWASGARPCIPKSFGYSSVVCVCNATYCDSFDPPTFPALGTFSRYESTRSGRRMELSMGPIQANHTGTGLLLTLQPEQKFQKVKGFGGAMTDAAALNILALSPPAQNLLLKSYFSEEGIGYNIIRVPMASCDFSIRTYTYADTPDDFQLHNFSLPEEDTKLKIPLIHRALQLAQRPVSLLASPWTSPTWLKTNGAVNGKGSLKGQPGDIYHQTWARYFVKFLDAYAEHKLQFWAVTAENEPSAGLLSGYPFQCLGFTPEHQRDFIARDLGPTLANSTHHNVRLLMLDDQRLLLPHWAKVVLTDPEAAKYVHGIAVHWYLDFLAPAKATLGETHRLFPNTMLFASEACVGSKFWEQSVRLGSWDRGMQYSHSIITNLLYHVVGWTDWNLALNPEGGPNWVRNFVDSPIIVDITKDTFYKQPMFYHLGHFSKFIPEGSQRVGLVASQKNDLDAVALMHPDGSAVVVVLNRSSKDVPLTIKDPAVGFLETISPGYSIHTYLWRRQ
Sequence of Dual specificity protein kinase CLK4 (Homo sapiens) (Q9HAZ1 whole entry, looked up): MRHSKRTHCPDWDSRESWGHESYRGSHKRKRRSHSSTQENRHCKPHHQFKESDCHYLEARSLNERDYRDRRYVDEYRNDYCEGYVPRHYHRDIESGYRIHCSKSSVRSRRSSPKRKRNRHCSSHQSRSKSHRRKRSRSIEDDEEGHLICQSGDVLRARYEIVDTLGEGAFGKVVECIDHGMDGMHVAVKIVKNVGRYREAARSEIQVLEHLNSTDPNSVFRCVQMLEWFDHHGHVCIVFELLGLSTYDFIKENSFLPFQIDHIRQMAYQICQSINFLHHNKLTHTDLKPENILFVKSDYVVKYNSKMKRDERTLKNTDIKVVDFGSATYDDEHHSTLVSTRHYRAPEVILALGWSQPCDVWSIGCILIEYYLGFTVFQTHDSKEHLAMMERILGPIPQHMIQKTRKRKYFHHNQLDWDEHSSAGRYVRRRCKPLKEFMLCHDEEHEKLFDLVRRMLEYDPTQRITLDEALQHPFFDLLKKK
Sequence of Ubiquitin carboxyl-terminal hydrolase 1 (Homo sapiens) (O94782 whole entry, looked up): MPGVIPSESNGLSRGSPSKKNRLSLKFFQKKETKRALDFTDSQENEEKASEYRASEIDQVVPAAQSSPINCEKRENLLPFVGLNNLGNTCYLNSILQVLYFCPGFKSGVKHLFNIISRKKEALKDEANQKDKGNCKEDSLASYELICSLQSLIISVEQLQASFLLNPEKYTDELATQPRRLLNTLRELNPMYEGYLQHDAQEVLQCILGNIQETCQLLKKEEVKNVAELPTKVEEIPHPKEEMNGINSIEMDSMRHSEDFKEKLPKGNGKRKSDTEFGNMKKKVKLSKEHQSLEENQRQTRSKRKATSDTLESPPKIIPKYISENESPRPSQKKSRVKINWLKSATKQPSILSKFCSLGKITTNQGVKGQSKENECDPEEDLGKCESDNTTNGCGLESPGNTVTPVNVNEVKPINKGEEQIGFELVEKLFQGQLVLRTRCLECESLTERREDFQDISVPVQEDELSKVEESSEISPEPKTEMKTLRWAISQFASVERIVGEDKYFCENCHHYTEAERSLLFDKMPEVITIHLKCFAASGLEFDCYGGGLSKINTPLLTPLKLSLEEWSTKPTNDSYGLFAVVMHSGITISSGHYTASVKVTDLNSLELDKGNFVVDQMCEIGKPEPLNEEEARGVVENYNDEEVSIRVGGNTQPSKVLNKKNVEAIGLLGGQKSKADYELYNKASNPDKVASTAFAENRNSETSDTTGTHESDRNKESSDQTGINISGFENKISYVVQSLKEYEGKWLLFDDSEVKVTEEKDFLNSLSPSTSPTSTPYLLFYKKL
Sequence of Rap guanine nucleotide exchange factor 3 (Homo sapiens) (O95398 whole entry, looked up): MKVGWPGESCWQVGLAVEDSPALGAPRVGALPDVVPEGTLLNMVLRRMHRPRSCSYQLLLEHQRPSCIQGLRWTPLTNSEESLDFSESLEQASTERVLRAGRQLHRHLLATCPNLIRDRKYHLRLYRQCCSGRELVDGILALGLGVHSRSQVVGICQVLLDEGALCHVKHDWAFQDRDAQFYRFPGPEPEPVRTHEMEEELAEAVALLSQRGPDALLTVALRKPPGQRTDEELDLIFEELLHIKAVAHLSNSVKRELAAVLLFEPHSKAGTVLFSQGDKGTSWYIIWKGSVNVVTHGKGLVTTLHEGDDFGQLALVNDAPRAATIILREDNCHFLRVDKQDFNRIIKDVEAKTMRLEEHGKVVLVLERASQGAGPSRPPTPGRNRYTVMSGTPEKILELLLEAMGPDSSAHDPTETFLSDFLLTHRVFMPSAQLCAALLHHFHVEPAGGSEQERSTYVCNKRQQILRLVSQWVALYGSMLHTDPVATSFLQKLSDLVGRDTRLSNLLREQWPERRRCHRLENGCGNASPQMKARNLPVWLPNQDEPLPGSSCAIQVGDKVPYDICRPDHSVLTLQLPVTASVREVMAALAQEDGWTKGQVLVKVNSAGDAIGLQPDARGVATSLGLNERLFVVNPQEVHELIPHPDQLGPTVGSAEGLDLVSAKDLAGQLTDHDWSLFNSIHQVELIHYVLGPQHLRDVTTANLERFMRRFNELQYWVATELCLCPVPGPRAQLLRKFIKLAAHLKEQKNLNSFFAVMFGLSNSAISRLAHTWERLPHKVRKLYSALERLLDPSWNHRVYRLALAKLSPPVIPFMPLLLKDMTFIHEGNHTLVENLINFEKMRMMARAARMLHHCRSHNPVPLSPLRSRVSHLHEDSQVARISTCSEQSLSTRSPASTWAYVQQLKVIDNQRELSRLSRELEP

CN(C)c1ncc2nc(-c3cccc(C#N)c3)c(=O)n(CCC#N)c2n1
Potency [1]: > 11.4 µM (inactive)
activity change, negative = inhibition [2]: -2.98% (inactive)
Potency [3]: inactive
activity change, negative = inhibition [4]: 4.07% (inactive)
activity, negative = inhibition [5]: -8.5% (inactive)
Potency [6]: > 9.22 µM (inactive)
Potency [7]: > 46 µM (inactive)
outcome [8]: inactive
Potency [9]: inactive
activity change, negative = inhibition [10]: 1.84% (inactive)
max response [10, 18]: 5.81%
max response [10, 19]: 7.25%
Potency [11]: inactive
Potency [12]: inactive
Potency [13]: inactive
Potency [14]: inactive
Potency [15]: inactive

COc1ccc(-c2nc3cnc(N4CCNCC4)nc3n(Cc3cccs3)c2=O)cc1
Potency [3]: 3.98 µM (active)
activity change, negative = inhibition [4]: 182% [activator] (active)
Potency [6]: > 46 µM (inactive)
Potency [7]: > 46 µM (inactive)
outcome [8]: inactive
Potency [9]: inactive
activity change, negative = inhibition [10]: 1.49% (inactive)
max response [10, 18]: 7.67%
max response [10, 19]: 6.52%
Potency [11]: inactive
Potency [12]: inactive
Potency [13]: inactive
Potency [15]: inactive
outcome [16]: inactive

Cc1noc(C)c1-c1cc(N(C)Cc2ccco2)ncn1
Potency [1]: > 11.4 µM (inactive)
activity change, negative = inhibition [2]: 1.26% (inactive)
Potency [3]: 3.16 µM (active)
activity change, negative = inhibition [4]: -16% (inactive)
activity, negative = inhibition [5]: 6.33% (inactive)
Potency [6]: > 46 µM (inactive)
Potency [7]: > 46 µM (inactive)
outcome [8]: inactive
Potency [9]: inactive
activity change, negative = inhibition [10]: 2.86% (inactive)
max response [10, 18]: 13.8%
max response [10, 19]: 17.9%
Potency [11]: inactive
Potency [12]: inactive
Potency [13]: inactive
Potency [14]: inactive
Potency [15]: inactive

N#Cc1cccc(-c2nc3cnc(Oc4cccc(Cl)c4)nc3n(C3CC3)c2=O)c1
Potency [1]: > 11.4 µM (inactive)
activity change, negative = inhibition [2]: -1.53% (inactive)
Potency [3]: 2.51 µM (active)
activity change, negative = inhibition [4]: 12.5% (inactive)
activity, negative = inhibition [5]: -10.1% (inactive)
Potency [6]: > 9.22 µM (inactive)
Potency [7]: > 46 µM (inactive)
outcome [8]: inactive
Potency [9]: inactive
Potency [17]: inactive
activity change, negative = inhibition [10]: -3.65% (inactive)
max response [10, 18]: 11%
max response [10, 19]: 8.29%
Potency [11]: inactive
Potency [12]: inactive
Potency [13]: inactive
Potency [14]: inactive
Potency [15]: inactive

O=c1c(-c2ccc(F)cc2)nc2cnc(Oc3cccc(Cl)c3)nc2n1C1CC1
Potency [1]: > 11.4 µM (inactive)
activity change, negative = inhibition [2]: 25.5% (inactive)
Potency [3]: 0.316 µM (active)
activity change, negative = inhibition [4]: 16.4% (inactive)
activity, negative = inhibition [5]: -8.35% (inactive)
Potency [6]: > 9.22 µM (inactive)
Potency [7]: > 46 µM (inactive)
outcome [8]: inactive
Potency [9]: inactive
activity change, negative = inhibition [10]: 0.37% (inactive)
max response [10, 18]: -8.94%
max response [10, 19]: -12.9%
Potency [11]: inactive
Potency [12]: inactive
Potency [13]: inactive
Potency [14]: inactive
Potency [15]: inactive
